# Laboratory results published in the supplement of paper PMC10941209.
# System: Toxoplasma gondii RH 2F1 tachyzoites (intracellular in HFF)
# Test: parasite survival relative to DMSO control; higher = less antiparasitic activity, active = 20 or less
# Conditions: 1 µM; 72 h
# Procedure, shortened: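 Intracellular Toxoplasma gondii RH-2F1 tachyzoites, which express β-galactosidase, were grown in HFF cells (5 × 10^3 cells/well, 96-well plates) infected with 5 × 10^3 parasites in D2 medium for 3 h, then treated with compound at 1 μM for 72 h at 37°C in 5% CO2. Cells were lysed for 15 min, then CPRG was added and absorbance read at 570 nm after 30 min. Survival is the signal as a percentage of DMSO-treated infected controls, from 2 or more biological replicates.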
row,SMILES,parasite survival
1,CC(=N)N1CC[C@H](SC2=C(C(=O)O)N3C(=O)[C@@H]([C@@H](C)O)[C@H]3C2)C1,53.7% (inactive)
2,NC(=O)c1[nH]c2ccc(S(N)(=O)=O)cc2c1-c1ccccc1,72.1% (inactive)
3,CS(=O)(=O)c1ccc(Oc2ccc(Cl)cc2)cc1,54.5% (inactive)
4,Nc1nc2c(ncn2COCCO)c(=O)[nH]1,67.4% (inactive)
5,N[C@@H]1CN(c2c(F)cc3c(=O)c(C(=O)O)cn([C@@H]4C[C@@H]4F)c3c2Cl)CC12CC2,51.8% (inactive)
6,O=[N+]([O-])c1cn2c(n1)OC[C@@H](OCc1ccc(OC(F)(F)F)cc1)C2,45.2% (inactive)
7,Oc1ccc2[nH]c(-c3ccccc3)nc2c1,66.2% (inactive)
8,O=C(Nc1ccc(F)cc1)c1nn(-c2ccccc2)c(=O)cc1Cl,42.6% (inactive)
9,O=C(O)c1sccc1S(=O)(=O)n1ccc2cc(Br)ccc21,66.8% (inactive)
10,CCN(CC)CCn1c(=N)n(CC(O)COc2ccc(Cl)cc2Cl)c2ccccc21 (stereo not given),26.7% (inactive)
11,O=C(NCc1cccc2ccccc12)c1cccs1,32% (inactive)
12,Cc1ccc(Oc2ccccc2-c2csc(N=C3NCCCN3)n2)c(C)c1,30.1% (inactive)
13,Cc1c(OCC(F)(F)F)ccnc1C[S+]([O-])c1nc2ccccc2[nH]1 (stereo not given),45.7% (inactive)
14,CNC(=O)C1O[C@@H](n2cnc3c(NCc4cccc(I)c4)nc(Cl)nc32)[C@H](O)[C@@H]1O (stereo not given in full),68.3% (inactive)
15,C[Si]1(C)CCN(Cc2cc(-c3ccc(Cl)cc3)n(-c3ccc(Cl)cc3)n2)CC1,13.7% (active)
16,O=C1NC(=O)C(Br)=C1Br,35.2% (inactive)
17,CCCNc1ccc(S(=O)(=O)Nc2cc(C)on2)cc1,65.5% (inactive)
18,CCCCC(CC)CNC(=N)NC(=N)NCCCCCCNC(=N)NC(=N)NCC(CC)CCCC (stereo not given),3.8% (active)
19,NC1C2CC3CC(C2)CC1C3 (stereo not given),68.3% (inactive)
20,COc1ccccc1NC(=O)c1ccccc1Sc1ccc([N+](=O)[O-])cc1,52% (inactive)
21,CC(C)/N=c1\cc2n(-c3ccc(Cl)cc3)c3ccccc3nc-2cc1Nc1ccc(Cl)cc1,4.63% (active)
22,CCOc1ccc(C(=O)NCCc2ccccc2)cc1,60.8% (inactive)
23,CCc1nc(N)nc(N)c1C#CC(C)c1cc(OC)cc(-c2ccncc2)c1 (stereo not given),4.08% (active)
24,COC(=O)Nc1nc2ccccc2[nH]1,53% (inactive)
25,CC(=O)N1c2ccccc2NC2=C(C(=O)CC(C)(C)C2)C1c1ccc(OCc2ccccc2)cc1 (stereo not given),46.7% (inactive)
